Assay outcomes (PubChem)
This is a sample that favours compounds with a hit; in the whole collection about 11% have one here.
AMA1 RON2 block – qHTS for Inhibitors of AMA1-RON; Towards Development of Antimalarial Drug Lead: Primary Screen | AlphaScreen AMA1-biotinylated RON2 peptide binding | Potency, µM (titrated, usually from 58.2 µM), for inactives: at the highest dose activity change, negative = inhibition, actives largely listed as inhibitors | Plasmodium falciparum AMA1 (3D7) - RON2 peptide interaction | 360,000 tested, 0.2% active;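 further: 0% = vehicle wells and -100% = peptide control; nearly all actives have a fitted effect of over 45% in size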
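AMA1 (3D7) with his tag at 25 nM final met compounds first, then biotinylated RON2 peptide at 25 nM; detection used donor plus acceptor beads, 10 µg/mL apiece, read by AlphaScreen after 30 min at room temperature.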
Pf growth 48h – Primary qHTS for delayed death inhibitors of the malarial parasite plastid, 48 hour incubation | P. falciparum luciferase growth in erythrocytes, 48 h | Potency, µM (top dose mostly 28.7 µM), inactives show at the highest dose activity change, negative = inhibition, hits mostly inhibitors | 310,000 tested, 5.9% active
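Parasite viability was followed by luminescence of a genomically integrated firefly luciferase. Cultures held 0.1% parasitemia at 2% hematocrit (final), incubated under 5% CO2 at 37 C.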
AmpC no deterg – qHTS Inhibitors of AmpC Beta-Lactamase (assay without detergent); P00811; AmpC nitrocefin hydrolysis, absorbance 480 nm, 0.0001% Triton; Potency, µM (titrated, usually from 57.1 µM), inactives show at the top dose activity change, negative = inhibition, hits mostly inhibitors; 330,000 tested, 0.52% active;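 further: plate controls were no compound for no effect and no enzyme for full effect; nearly all actives have a fitted effect of over 20% in size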
Target sequence (P00811 whole entry, looked up): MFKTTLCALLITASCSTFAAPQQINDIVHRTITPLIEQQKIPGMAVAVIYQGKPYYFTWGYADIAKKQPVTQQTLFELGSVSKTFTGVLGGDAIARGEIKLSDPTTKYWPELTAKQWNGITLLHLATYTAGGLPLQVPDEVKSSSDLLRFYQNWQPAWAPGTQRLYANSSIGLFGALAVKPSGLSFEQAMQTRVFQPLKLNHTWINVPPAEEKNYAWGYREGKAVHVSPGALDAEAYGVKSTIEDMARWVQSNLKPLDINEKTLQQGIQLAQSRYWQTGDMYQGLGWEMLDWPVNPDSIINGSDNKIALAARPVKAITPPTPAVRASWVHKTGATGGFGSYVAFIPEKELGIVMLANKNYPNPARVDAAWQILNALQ
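20 mM phosphate pH 7.0 + 0.01% (detergent screen) or 0.0001% Triton X-100; 5.3 nM AmpC reagent; cpd preinc 15 min RT; nitrocefin (800 uM stock) to start; A480 q20 s × 4 min; Activity was normalised to no-enzyme and no-compound control wells.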
AmpC detergent – qHTS Inhibitors of AmpC Beta-Lactamase (assay with detergent); 370,000 tested, 0.041% active; P00811; AmpC hydrolysis of nitrocefin, absorbance 480 nm, 0.01% Triton; Potency, µM (series often up to 114 µM), for the others: top-dose activity change, negative = inhibition, usual class: inhibitors; AID 485294, 2010;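 further: 0% = no-compound wells and -100% = no-enzyme wells; nearly all actives have a fitted effect of over 25% in size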
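20 mM phosphate pH 7.0 + 0.01% (detergent screen) or 0.0001% Triton X-100; 5.3 nM AmpC reagent; cpd preinc 15 min RT; nitrocefin (800 uM stock) to start; A480 q20 s × 4 min; Activity was normalised to no-enzyme and no-compound control wells.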
HCV inhibitor – qHTS Assay for Inhibitors of Hepatitis C Virus (HCV); Huh7.5.1 HCVcc-Cre infection, luciferase reporter, 44 h; Potency, µM (titrated, usually from 41.8 µM), inactives show at the highest dose activity change, negative = inhibition, actives largely listed as inhibitors; 340,000 tested, 3.4% active; AID 651820, 2012
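Antiviral activity was scored by luciferase reporter output from cells infected with HCVcc-Cre (~0.5 moi) in presence of compound, 44 h infection period, cells seeded 1,000/well 4 h prior.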
Pf growth 96h – Primary qHTS for delayed death inhibitors of the malarial parasite plastid, 96 hour incubation | P. falciparum luciferase reporter growth, 96 h | Potency, µM (highest dose often 28.7 µM), without a hit: top-dose activity change, negative = inhibition, hits mostly inhibitors | 320,000 tested, 6.9% active | AID 504834, 2011
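Infected RBCs, 2% Hct / 0.05% parasitemia final; luciferase-reporter P. falciparum; cpd 96 h, 37 C, 5% CO2; luciferase detection reagent; luminescence.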
Starred values were filed as active, the others as inactive; ? = inconclusive; . = no result given; ! = a repeat was not active; [ ] = dose if it differs, or a comment. The call rests on the fitted dose curve; in most records, active means well fitted curve in the direction sought with a large enough effect; inconclusive means small, poorly fitted or top-dose-only effect, or another doubt; inactive means no such curve, though single readings can be large; an effect the other way counts as inactive or inconclusive. Unless noted, on the % scale 0 is the no-effect control and ±100 the full control effect; potency means the concentration at half of the fitted maximal effect.

SMILES	AMA1 RON2 block	Pf growth 48h	AmpC no deterg	AmpC detergent	HCV inhibitor	Pf growth 96h
COc1cc(N2CCCC2)c(OC)cc1/C=C(/C#N)c1ccc(F)cc1	-29.3%	10.4µM*	-33.7%	?	?	-26.3%
O=C(Cn1nnc(-c2ccc(N3CCOCC3)cc2)n1)OC1CCCCC1	0.0%	234.7%	-6.7%	0.0%	4.2%	7.38µM*
CCN(CC)c1nc2ccccc2nc1C(=O)Nc1ccc(C(C)=O)cc1	.	.	.	-5.1%	.	.
Cc1ccc(-n2ccnc(NCCc3ccc(S(N)(=O)=O)cc3)c2=O)c(C)c1	.	.	.	2.9%	.	.
Cc1cccc(NS(=O)(=O)c2ccc3oc(=O)c4ncn(C)c4c3c2)c1C	.	.	.	-5.7%	.	.
CCN(CC)S(=O)(=O)c1ccc(N2CCN(CCO)CC2)nc1	-2.2%[2.32 µM]	-1.6%	-16.9%	-6.7%	0.2%	3.8%
Cc1ccc(OCC(=O)N(Cc2ccc(Cl)cc2)Cc2ccco2)cc1C	.	.	.	-5.3%	.	.
CCc1ccc2oc(=O)cc(CN3CCN(c4ccc(F)cc4)CC3)c2c1	-1.9%	?	-1.4%	1.3%	?	?
COc1ccc(CN2CCSCC2)c(C)c1C	-20.9%	-2.0%	-19.2%	?	21.3%	8.28µM*
CN(C)C(=O)CSc1nc2ccccc2n1Cc1ccccc1	-15.3%	1.0%	46.3%	-1.7%	-5.2%	?
COc1cc(N/N=C(\C)c2ccc(O)c(C)c2)nc(-c2ccccc2)n1	-8.0%	?	-25.2%	13.1%	?	?
CC1=C(C(=O)OCc2ccc(C)cc2)C(c2ccccc2F)CC(=O)N1 (stereo unspecified)	.	.	.	2.6%	.	.
Cc1cccc(N2CCN(S(=O)(=O)c3ccc(-c4cnc(C5CC5)o4)cc3)CC2)c1C	.	.	.	11.0%	.	.
CCCCn1c(SCC(=O)Nc2cccc(OC)c2)nc2ccc(N3CCOCC3)cc2c1=O	58.8%	9.28µM*	93.1%	?	8.91µM*!	.
COc1ccc(C)cc1NC(=O)NC(C)c1ccncc1 (stereo unspecified)	-0.9%	-10.5%	1.0%	3.8%	-24.0%	-26.1%
Cc1cc(C)nc(NC(N)=NC(C)c2ccccc2)n1 (stereo unspecified)	7.0%	14.7µM*	-37.4%	-4.4%	1.5%	?
COCCN(Cc1cc2cc(C)ccc2n2nnnc12)C(=S)Nc1cccc(C)c1	-0.7%	5.22µM*	-22.9%	5.2%	11.2µM*	-21.8%
Cc1cccc(N2N=C(C(=O)Nc3ccc(Cl)c(S(=O)(=O)N4CCOCC4)c3)CCC2=O)c1	3.2%	11.7µM*	81.0%	6.6%	3.4%	?
O=S(=O)(Nc1ccccc1-c1ccccc1)c1ccccc1	9.7%	.	.	.	?	.
O=C(NC1CCS(=O)(=O)C1)c1ccc(-c2ccc(Br)cc2)o1 (stereo unspecified)	-3.1%	.	42.2%	-3.2%	11.2µM*	?
O=C1c2ccccc2C(=O)c2c1cccc2N(CCO)CCO	-22.2%	26.0%	-13.2%	-6.6%	0.2%	16.5%
Cc1cc2c3c([nH]c2cc1S(=O)(=O)N1CCC2(CC1)OCCO2)CCCC3=O	-7.2%	?	-49.8%	0.4%	22.4µM*	?
CCc1ccc(-c2cn(-c3nc(C)cc(C)n3)c(=N)o2)cc1	13.6%	?	-19.9%	0.2%	22.4µM*	10.4µM*
CCOc1ccc(CN(C)CC(O)COC(c2ccc(OC)cc2)c2ccc(OC)cc2)cc1 (stereo unspecified)	?	10.4µM*	124.1%	0.5%	11.2µM*	10.4µM*
Cc1ccccc1-c1nc(CN2CCC(C(=O)NC3CCCCC3)CC2)c(C)o1	-8.7%	9.4%	-6.7%	-4.3%	-4.3%	-44.2%
SMILES	AMA1 RON2 block	Pf growth 48h	AmpC no deterg	AmpC detergent	HCV inhibitor	Pf growth 96h
O=C(N1CCOCC1)N1CCc2ccccc21	-6.8%	64.3%	-11.5%	-12.4%	7.8%	11.7µM*
CCC(=O)N1CCc2cc(CNS(=O)(=O)c3ccc(NC(=O)CC(C)C)cc3)ccc21	.	.	.	9.5%	.	.
CCOc1ccc(NC(=O)CN(C)Cc2ccc3c(c2)OCO3)cc1S(=O)(=O)N1CCCC1	-3.0%	?	21.8%	-21.7%	?	3.29µM*
O=C(CN1N=C(c2ccccc2)CCC1=O)NCc1ccc(F)cc1Cl	.	.	.	3.7%	.	.
O=C1c2ccccc2-c2cccc(NS(=O)(=O)c3ccc(C(F)(F)F)cc3)c21	-12.2%	?	5.62µM*	6.0%	14.7%	11.5%
O=C(N/N=C/c1ccc(Cl)cc1Cl)c1ccncc1	-8.7%	19.8%	-21.8%	-6.9%	-6.2%	35.2%
Cc1ccc(C)c(N2CCN(C(=O)c3c4c(nc5ccccc35)C(=O)N(C3CCCCC3)C4)CC2)c1	.	.	.	5.6%	.	.
Cc1cc(S(=O)(=O)NCc2ccco2)c(C)s1	29.9%	5.1%	-5.4%	-1.0%	26.3%	7.38µM*
CC1CCN(CCCCOc2ccc(Br)cc2)CC1	-0.1%	-19.1%	-5.4%	0.5%	11.2µM*	-0.8%
O=C(Nc1ccc(Br)cc1F)c1cc(S(=O)(=O)NC2CCCCC2)ccc1F	.	.	.	6.8%	.	.
CCN(CC)S(=O)(=O)c1ccc2c(c1)nc(CN(C)C(=O)c1cccc(Cl)c1)n2C	.	.	.	2.3%	.	.
CC(NC1CCCCC1)C(O)C12CC3CC(CC(C3)C1)C2 (stereo unspecified)	-5.0%	7.38µM*	-19.1%	-1.0%	?	.
COc1ccccc1C(c1nnnn1CCc1ccccc1)N1CCN(c2ccccc2)CC1 (stereo unspecified)	43.8%	-2.9%	-8.7%	-23.5%	?	?
Cc1ccc(N(CC(=O)N2CCCC2)S(C)(=O)=O)cc1C	7.1%	-17.2%	-8.1%	3.6%	12.7%	7.38µM*
COc1ccc(-c2nc(CS(=O)CC(=O)NCCc3ccccc3)c(C)o2)cc1OC (stereo unspecified)	.	.	.	-8.0%	.	.
O=C(O)CCCCCN1C(=O)C(O)=C(C(=O)/C=C/c2ccccc2)C1c1ccccc1[N+](=O)[O-] (stereo unspecified)	-11.2%	32.9%	-32.5%	-6.6%	-6.6%	9.28µM*
Cc1ccc(C)c(S(=O)(=O)N2CCN(C(=O)[C@@H]3CCCN3C(=O)c3cccs3)CC2)c1	3.4%	?	-8.4%	-2.6%	?	-1.4%
